These results are taken from PubChem BioAssay (Tox21).

Records with an inconclusive call do not appear. A call without a number means that no potency is given here. A number with no mark means an inactive call. The source made the active and inactive calls. Unless noted, calls follow the shape of the dose curve; as a rule, active = well fitted cell-killing curve with a large enough effect in the repeat runs (not every such curve was filed as active); inconclusive = weak or mixed curves, or effect the other way; inactive = no such curve, though single readings can be large or run the other way.

One assay is described as follows: qHTS assay to identify small molecule agonists of the farnesoid-X-receptor (FXR) signaling pathway - cell viability counter screen (AID 743218; active = well fitted cell-killing curve with a large enough effect in the repeat runs; also: nearly all actives have a fitted effect of over 45% in size). The conditions noted are these: FXR-bla HEK293T viability, CellTiter-Glo luminescence, 16 h; series mostly up to 62.6 µM; viability change, negative = cytotoxic: at the top concentration. A digest of the protocol: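 After 16 h at 37 C with test compounds, FXR-bla HEK 293T cells were given LiveBLAzer B/G substrate for 2 h at RT and then CellTiter-Glo; luminescence was taken after 30 min.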
With `CCCCCCCCCCCC(=O)N(C)CC(=O)O`, the Potency entry was “inactive”.

Turning to `O=C(O)C1=NN(c2ccc(S(=O)(=O)O)cc2)C(=O)C1`, the Potency result was “inactive”.

For `CCc1cccc(CC)c1N`, the Potency result was “inactive”.

Take `CC(=O)OCCC(C)C`: the Potency entry is “inactive”.

Consider `COC(=O)OC`, for which the Potency entry was “inactive”.

Consider `Nc1nc(N)c2nc(-c3ccccc3)c(N)nc2n1`, for which the Potency entry was “inactive”.

For the molecule `CC(=O)OC(C)(C)C1CC=C(C)CC1` (stereo not drawn), the “viability change, negative = cytotoxic” value is -15.4%.

On to `CC(=O)C(C)C`, for which the Potency result is “inactive”.

Another assay can be described thus: qHTS assay to identify small molecule antagonists of the farnesoid-X-receptor (FXR) signaling pathway - cell viability counter screen (AID 743221). Also: nearly all actives have a fitted effect of over 50% in size. The settings on record: FXR-bla HEK293T viability, CellTiter-Glo luminescence, 16 h; series mostly up to 62.6 µM; activity change, negative = cytotoxicity: at the top concentration. A digest of the protocol:
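CellTiter-Glo, 30 min RT, luminescence; same wells as the LiveBLAzer FRET read. Cells: FXR-UAS-bla HEK 293T. Treatment: compound with chenodeoxycholic acid 50 uM final, 16 h at 37 C.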
Background: Quantitative high-throughput screening tests each substance at several concentrations.
Take `OCC(CO)(CO)CO`: the Potency entry was “inactive”.

With `Nc1cccc(N)n1`, the Potency entry is “inactive”.

In the case of `Cc1cc(C)cc(O)c1`, the Potency result was “inactive”.

In the case of `CC(O)CNCC(C)O` (stereo not drawn), the Potency result is “inactive”.

As to `N[C@@H](Cc1cc(I)c(Oc2ccc(O)c(I)c2)c(I)c1)C(=O)O`, the Potency entry is “inactive”.

Turning to `N#CCC(=O)O`, the Potency result was “inactive”.

For `C1CCCNCC1`, the Potency entry was “inactive”.

With `NC(=O)NC(N)=O`, the Potency result is “inactive”.

As for `OCC(O)CS` (stereo not drawn), the Potency entry is “inactive”.

For `O=[N+]([O-])c1ccccc1C(F)(F)F`, the Potency result is “inactive”.

`CC1=CC(=O)CC(C)(C)C1`: the Potency result is “inactive”.

`C=CC(C)(C)C`: the Potency result is “inactive”.

On to `CN1Cc2c(N)cccc2C(c2ccccc2)C1` (stereo not drawn), for which the Potency result was “inactive”.

With `COc1ccc(N)c(OC)c1`, the Potency entry was “inactive”.

On to `O=C(Cl)c1ccc(C(=O)Cl)cc1`, for which the Potency result is “inactive”.

As for `OC1CCCCC1`, the Potency entry was “inactive”.

Take `CCCCCNCCCCC`: the Potency entry was “inactive”.

On to `Brc1ccc(Oc2ccc(Br)cc2)cc1`, for which the Potency entry was “inactive”.

As to `Cc1ccccc1C=O`, the Potency result is “inactive”.

Consider `CC(=O)OC/C=C(\C)CCC=C(C)C`, for which the Potency entry was “inactive”.

Consider `O=C(c1ccccc1)c1ccc(O)c(O)c1O`, for which the Potency entry was “inactive”.

For the molecule `Cc1nnc(NS(=O)(=O)c2ccc(N)cc2)s1`, the Potency entry is “inactive”.

Turning to `COc1cc(NC(=O)CC(C)=O)c(OC)cc1Cl`, the Potency result was “inactive”.

For `Cc1cccc(C)c1[N+](=O)[O-]`, the “activity change, negative = cytotoxicity” value was 1.93%.

As to `CS(=O)(=O)c1ccc(Cl)cc1`, the Potency entry was “inactive”.
